Several values for one entry are separate records, joined by “and”; a condition that tells them apart may be missing. Identical values can stand only once. About 83,000 compounds went through this panel and 20% of them were active in at least one assay; those are over-represented in the sample as a whole.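 96-well plates, one dose, 48 hours. Percent growth reported; active if below 10.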 Activity calls are given as the source filed them.

The test concerns SK-OV-3 ovarian. The test can be described thus: NCI-60 one-dose screen, 48 h (100 = growth as untreated, 0 = no growth, -100 = all killed). The note with it: 10 µM unless noted.
With `CCCCn1c(=O)c(C(=O)NCc2ccccc2Cl)c(O)c2ccccc21`, the growth was 80.8% (inactive). For the compound `O=C(NCCCN1CC1)Nc1cccc2ccccc12`, the growth was 101% (inactive) and 95.8% (inactive). Take `Oc1cc(N2CC2)c(O)cc1N1CC1`: the growth is 2.44% (active). Regarding `CC12CCC3C4CCC(=O)C=C4CCC3C1CC1CC(=O)OC12` (configuration not stated), the growth was 101% (inactive).

As for `CCOP(=O)(OCC)C(=O)N(CC)CC`, the growth is 104% (inactive). Turning to `C#Cc1cccc(Nc2nc(Cl)nc3cc(NC(=O)CF)ccc23)c1`, the growth was 81.5% (inactive).

Take `CC[C@H](C)[C@H](NC(=O)[C@H]1CCCCN1C)C(=O)N(C)[C@H](C(=O)NC12CC(C(=O)N[C@@H](Cc3ccccc3)C[C@H](C)C(=O)OC)(C1)C2)C(C)C`: the growth is 104% (inactive). Turning to `CN1CCC2(CC1)C(C#N)C(=O)NC(=O)C2C#N` (configuration not stated), the growth was 110% (inactive). Regarding `CC12CCC3C(CCC4CC(O)CCC43C)C1CCC2=O` (configuration not stated), the growth was 126% (inactive). Consider `C=CC[PH+](c1ccccc1)c1ccccc1.C=CC[PH+](c1ccccc1)c1ccccc1.[Pt+2].[S-]c1nc2ccccc2[nH]1.[S-]c1nc2ccccc2[nH]1`, for which the growth is 8.34% (active). Regarding `Cc1cc[c-]cc1.Fc1c[c-]c(-c2ccccn2)c(F)c1.[Pt+2].c1ccc([PH+](c2ccccc2)c2ccccn2)cc1`, the growth is 91.7% (inactive). Regarding `C=C[Se]CC(=O)/C=C/c1ccccc1`, the growth was 53% (inactive). As for `CCCCCCCCCCCCCCCCCC1OCC(COC(=O)O[C@@H](C(=O)O[C@H]2C[C@@]3(O)[C@@H](OC(=O)c4ccccc4)[C@@H]4[C@]5(OC(C)=O)CO[C@@H]5C[C@H](O)[C@@]4(C)C(=O)[C@H](OC(C)=O)C(=C2C)C3(C)C)[C@@H](NC(=O)c2ccccc2)c2ccccc2)O1` (some centres not stated), the growth is 49.5% (inactive). Consider `CC1(C)C=Cc2c(ccc3c2[N+]([O-])=C2C3=C[C@@]34NC(=O)[C@]5(CCCN5C3=O)C[C@@H]4C2(C)C)O1`, for which the growth was 85.5% (inactive).

Turning to `O=C(O)C1C(C(=O)O)C2(Cl)C(Cl)=C(Cl)C1(Cl)C2(Cl)Cl` (configuration not stated), the growth was 103% (inactive) and 107% (inactive).

Regarding `CNC(=O)O/N=C(\SC)C(=O)N(C)C`, the growth was 102% (inactive). In the case of `C[C@]12CCc3sc(Nc4ccc(F)cc4F)nc3C1=CC[C@@H]1[C@@H]2CC[C@]2(C)C(=O)CC[C@@H]12`, the growth was 84.1% (inactive). Consider `N#CC(C#N)=C(C#N)C#N`, for which the growth was 109% (inactive). In the case of `N#CCC(=O)c1ccccc1` it was 105% (inactive); in that of `O=C(O)c1ccc(=O)[nH]c1`, 98.9% (inactive) and 93% (inactive). For `CC[C@H](C)[C@H](NC(=O)CN(C)C)C(=O)N(C)[C@H](C[C@@H](OC(C)=O)c1nc(C(=O)NC23C4C5C2C2C3C4C52C(=O)OC)cs1)C(C)C` (some centres not stated) the value was 35.1% (inactive); for `CNC(=O)Oc1ccc(Cl)cc1SSc1cc(Cl)ccc1OC(=O)NC`, 104% (inactive). As for `CC(=O)OC1CC2(O)C(CCC3(C)C(c4ccc(=O)oc4)CCC32O)C2(C)CCC(OC3OC(CO)C(O)C(O)C3O)C=C12` (configuration not stated), the growth was -13.9% (active). As for `Oc1ccc(O)c(Cl)c1`, the growth was 108% (inactive) and 105% (inactive).

In the case of `CC(=O)Nc1nc2c(s1)C1=CC[C@H]3[C@@H]4CC[C@H](OC(C)=O)[C@@]4(C)CC[C@@H]3[C@@]1(C)CC2`, the growth was 68.4% (inactive).

Consider `O=C(O)C(F)F`, for which the growth was 98.5% (inactive). Regarding `CC[C@H](C)[C@H](NC(=O)C12CC(NC)(C1)C2)C(=O)N(C)[C@H](C[C@@H](OC(C)=O)c1nc(C(=O)N[C@@H](Cc2ccccc2)C[C@H](C)C(=O)OC)cs1)C(C)C`, the growth is 39.6% (inactive).

For the compound `NC(=O)Oc1cc(OC(N)=O)cc(N(CCCl)CCCl)c1`, the growth was 76% (inactive). Turning to `CC[PH+](CC)CC.O=COC1OC([S-])C(OC=O)C(OC=O)C1OC=O.[Au+]` (configuration not stated), the growth is -45.5% (active).

With `CCOC(=O)c1ccccc1C(=O)OCC`, the growth is 113% (inactive). Turning to `C[C@@H]1C/C=C\C(=O)O[C@H](/C=C/C#C/C=C/C(C)(C)[C@@H](O)c2cccc(O)c2Br)[C@@H](C)/C=C/[C@H](C)C[C@H](OC(N)=O)C1`, the growth is 55.9% (inactive). In the case of `Cc1c(C)c(N)c(C)c(C)c1N`, the growth is 91.3% (inactive). Regarding `Nc1ccc(P(=O)(O)O)cc1`, the growth is 104% (inactive) and 108% (inactive). In the case of `OCCN=Cc1c[nH]c2ccccc12`, the growth is 98.6% (inactive).

For `S=P(SP(=S)(c1ccccc1)c1ccccc1)(c1ccccc1)c1ccccc1`, the growth is 106% (inactive). On to `CN1CCc2cc3c(cc2C1O)OCO3` (configuration not stated), for which the growth was 97.9% (inactive) and 105% (inactive).

With `Cc1cc(NC(=O)NCCCOc2ccc(N3C(N)=NC(N)=NC3(C)C)cc2Cl)ccc1S(=O)(=O)F`, the growth was 65.3% (inactive).
